The source made the active and inactive calls. Rule for the calls: active = hit-call score of the fitted dose curve at least 0.9, where 1 is the maximum; inactive = score below 0.9.
read-out: serum amyloid A (SAA), SAA1 (gene 6288); test: BSK_CASM3C_SAA: BioMAP Diversity Plus: CASM3C Assay for serum amyloid A (SAA) Biomarker Activity (AID 2283049); settings: primary human coronary artery smooth muscle cells; actives raise or lower the signal;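 note: SAA protein level quantified by ELISA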

SMILES | outcome | AC50
Nc1nc2ncc(CNc3ccc(C(=O)N[C@@H](CCC(=O)O)C(=O)O)cc3)nc2c(=O)[nH]1 | inactive | –
COCCOCCOCCOC | inactive | –
COCCOc1cc2cc(C(=O)NC3CCN(C(C)C)CC3)n(CC(=O)Nc3ccc(Cl)cn3)c2cn1 | inactive | –
CC(C)CCCCCCCOC(=O)CCCCC(=O)OCCCCCCCC(C)C | inactive | –
O=C(CCCCCCCCc1cccnc1)N1CCC(C=C(c2ccccc2)c2ccccc2)CC1 | – | 37.5 µM (active)
CCc1cc(SCc2sc(-c3ccc(C(F)(F)F)cc3)nc2CN2CCN(c3ccc(OC)cc3)CC2)ccc1OCC(=O)O | – | 31.9 µM (active)
Cn1c(=O)c2c(ncn2C)n(C)c1=O | inactive | –
Cn1c(=O)cc(Oc2ccc(F)cc2F)c2cnc(NCC(C)(C)O)nc21 | – | 3.97 µM (active)
CC(C)CCO | inactive | –
O=c1n(CC2CO2)c(=O)n(CC2CO2)c(=O)n1CC1CO1 (stereo not drawn) | inactive | –
CCNc1ccccc1 | inactive | –
CCOCCOCCOCCO | inactive | –
COc1ccc2sc(C(=O)Nc3nnn[nH]3)c(OC(C)C)c2c1 | – | 19.9 µM (active)
Cc1[nH]cnc1C[C@H]1CCc2c(C)c3ccccc3n2C1=O | inactive | –
COC(=O)c1ccccc1O | inactive | –
CC(C)=CCC/C(C)=C/CO | inactive | –
CC(C)CCCCCCOC(=O)c1ccc(C(=O)OCCCCCCC(C)C)c(C(=O)OCCCCCCC(C)C)c1 | inactive | –
COc1ccc(/C=C/S(=O)(=O)NC(=O)c2ccc(C)cc2Cl)cc1 | inactive | –
CCN(C(=O)c1cc(C)cc(OC[C@H](C)Nc2ccncc2)c1)C(C)C | inactive | –
CCCN(C1CCN(C(=O)C2CCNCC2)CC1)[C@@H]1CCc2ccc(OC)cc2C1 | inactive | –
Cc1c(-c2cccnc2)c2ccccc2n1CCCCC(=O)O | inactive | –
CC[C@H]1OC(=O)[C@H](C)[C@@H](O[C@H]2C[C@@](C)(OC)[C@@H](O)[C@H](C)O2)[C@H](C)[C@@H](O[C@@H]2O[C@H](C)C[C@H](N(C)C)[C@H]2O)[C@](C)(O)C[C@@H](C)C(=O)[C@H](C)[C@@H](O)[C@]1(C)O | inactive | –
CN(C)c1ccc(N=NS(=O)(=O)O)cc1 | inactive | –
O=c1[nH]c2ccc(S(=O)CCN3CCC(Cc4ccc(F)cc4)CC3)cc2o1 (stereo not drawn) | inactive | –
Cn1cnc([N+](=O)[O-])c1Sc1ncnc2nc[nH]c12 | inactive | –
CCOC(=O)CC(CC(=O)OCC)(OC(C)=O)C(=O)OCC | inactive | –
O=C(OC[C@H]1O[C@@H](OC(=O)c2cc(O)c(O)c(OC(=O)c3cc(O)c(O)c(O)c3)c2)[C@H](OC(=O)c2cc(O)c(O)c(OC(=O)c3cc(O)c(O)c(O)c3)c2)[C@@H](OC(=O)c2cc(O)c(O)c(OC(=O)c3cc(O)c(O)c(O)c3)c2)[C@@H]1OC(=O)c1cc(O)c(O)c(OC(=O)c2cc(O)c(O)c(O)c2)c1)c1cc(O)c(O)c(OC(=O)c2cc(O)c(O)c(O)c2)c1 | inactive | –
CC(C)=CCCC(C)=CC=O | inactive | –
CCOc1cccc(-n2cc(C(=O)N3CCN(c4cc(C(=O)O)c5ccccc5c4)CC3)nc2-c2ccc(C)cc2)c1 | inactive | –

read-out: not listed separately; test: BSK_CASM3C_SRB: Viability Assessment in the BioMAP Diversity Plus: CASM3C Assay (AID 2283050); settings: primary human coronary artery smooth muscle cells;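 note: total protein by SRB staining as cytotoxicity measure in parallel cultures; cells exposed to compound for 24 h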

SMILES | outcome | AC50
Nc1nc2ncc(CNc3ccc(C(=O)N[C@@H](CCC(=O)O)C(=O)O)cc3)nc2c(=O)[nH]1 | inactive | –
COCCOCCOCCOC | inactive | –
COCCOc1cc2cc(C(=O)NC3CCN(C(C)C)CC3)n(CC(=O)Nc3ccc(Cl)cn3)c2cn1 | inactive | –
CC(C)CCCCCCCOC(=O)CCCCC(=O)OCCCCCCCC(C)C | inactive | –
O=C(CCCCCCCCc1cccnc1)N1CCC(C=C(c2ccccc2)c2ccccc2)CC1 | – | 39.1 µM (active)
CCc1cc(SCc2sc(-c3ccc(C(F)(F)F)cc3)nc2CN2CCN(c3ccc(OC)cc3)CC2)ccc1OCC(=O)O | – | 30.1 µM (active)
Cn1c(=O)c2c(ncn2C)n(C)c1=O | inactive | –
Cn1c(=O)cc(Oc2ccc(F)cc2F)c2cnc(NCC(C)(C)O)nc21 | inactive | –
CC(C)CCO | inactive | –
O=c1n(CC2CO2)c(=O)n(CC2CO2)c(=O)n1CC1CO1 (stereo not drawn) | inactive | –
CCNc1ccccc1 | inactive | –
CCOCCOCCOCCO | inactive | –
COc1ccc2sc(C(=O)Nc3nnn[nH]3)c(OC(C)C)c2c1 | – | 15.5 µM (active)
Cc1[nH]cnc1C[C@H]1CCc2c(C)c3ccccc3n2C1=O | inactive | –
COC(=O)c1ccccc1O | inactive | –
CC(C)=CCC/C(C)=C/CO | inactive | –
CC(C)CCCCCCOC(=O)c1ccc(C(=O)OCCCCCCC(C)C)c(C(=O)OCCCCCCC(C)C)c1 | inactive | –
COc1ccc(/C=C/S(=O)(=O)NC(=O)c2ccc(C)cc2Cl)cc1 | inactive | –
CCN(C(=O)c1cc(C)cc(OC[C@H](C)Nc2ccncc2)c1)C(C)C | inactive | –
CCCN(C1CCN(C(=O)C2CCNCC2)CC1)[C@@H]1CCc2ccc(OC)cc2C1 | inactive | –
Cc1c(-c2cccnc2)c2ccccc2n1CCCCC(=O)O | inactive | –
CC[C@H]1OC(=O)[C@H](C)[C@@H](O[C@H]2C[C@@](C)(OC)[C@@H](O)[C@H](C)O2)[C@H](C)[C@@H](O[C@@H]2O[C@H](C)C[C@H](N(C)C)[C@H]2O)[C@](C)(O)C[C@@H](C)C(=O)[C@H](C)[C@@H](O)[C@]1(C)O | inactive | –
CN(C)c1ccc(N=NS(=O)(=O)O)cc1 | inactive | –
O=c1[nH]c2ccc(S(=O)CCN3CCC(Cc4ccc(F)cc4)CC3)cc2o1 (stereo not drawn) | inactive | –
Cn1cnc([N+](=O)[O-])c1Sc1ncnc2nc[nH]c12 | inactive | –
CCOC(=O)CC(CC(=O)OCC)(OC(C)=O)C(=O)OCC | inactive | –
O=C(OC[C@H]1O[C@@H](OC(=O)c2cc(O)c(O)c(OC(=O)c3cc(O)c(O)c(O)c3)c2)[C@H](OC(=O)c2cc(O)c(O)c(OC(=O)c3cc(O)c(O)c(O)c3)c2)[C@@H](OC(=O)c2cc(O)c(O)c(OC(=O)c3cc(O)c(O)c(O)c3)c2)[C@@H]1OC(=O)c1cc(O)c(O)c(OC(=O)c2cc(O)c(O)c(O)c2)c1)c1cc(O)c(O)c(OC(=O)c2cc(O)c(O)c(O)c2)c1 | inactive | –
CC(C)=CCCC(C)=CC=O | inactive | –
CCOc1cccc(-n2cc(C(=O)N3CCN(c4cc(C(=O)O)c5ccccc5c4)CC3)nc2-c2ccc(C)cc2)c1 | inactive | –

From PubChem BioAssay (EPA / NIEHS)
